Only some compounds are listed: those with a hit (about 3.1% of all), similar ones and a draw of the others.
ALOX12 inhib = 12-hLO (ALOX12) enzyme inhibition. P18054. purified 12-hLO, xylenol orange hydroperoxide absorbance. Potency, µM (doses to about 57.1 µM), inactives show at the highest dose activity change, negative = inhibition, most hits filed as inhibitors. actives 0.12% (n = 150,000). AID 1452; further: potency means the concentration at half of the fitted maximal effect; nearly all actives have a fitted effect of over 55% in size
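Xylenol orange chromogenic assay: hydroperoxide from 12hLO oxidises Fe(II), giving red-shifted Fe(III)-XO absorbance. Conditions: 150 nM enzyme, 40 uM arachidonic acid, 25 mM Hepes pH 7.0, 0.01% Triton X-100, 30 min, room temperature.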
PNC assembly inh = blocks assembly of the perinucleolar compartment; PC3M PTB-GFP, PNC prevalence imaging, 16 h; stronger effect = lower value; activity change (PNC), negative = inhibition, % at 10 µM; actives 3.1% (n = 140,000);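 active means readout at or below -70, meaning at least 70% loss of cells showing the perinucleolar compartment, a nuclear body marking cancer cells; inconclusive means readout between -30 and a set limit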;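 further: plate controls were DMSO wells for no effect and camptothecin positive control wells for full effect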
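PC3M cells stably expressing PTB-GFP, 750–1000 cells/well, treated 16 h at 37 °C with compound (23 nl of library stock), in duplicate. After paraformaldehyde fixation and Hoechst stain, imaged at 20x; PNC prevalence scored by image analysis.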
15-hLO-2 inh = blocks human 15-lipoxygenase 2 activity; purified 15hLO-2, xylenol orange hydroperoxide absorbance; Potency, µM (doses to about 57.1 µM), for inactives: at the highest dose activity change, negative = inhibition, hits mostly inhibitors; actives 0.56% (n = 110,000); AID 881; further: potency means the concentration at half of the fitted maximal effect; nearly all actives have a fitted effect of over 60% in size
Target sequence (O15296 whole entry, looked up): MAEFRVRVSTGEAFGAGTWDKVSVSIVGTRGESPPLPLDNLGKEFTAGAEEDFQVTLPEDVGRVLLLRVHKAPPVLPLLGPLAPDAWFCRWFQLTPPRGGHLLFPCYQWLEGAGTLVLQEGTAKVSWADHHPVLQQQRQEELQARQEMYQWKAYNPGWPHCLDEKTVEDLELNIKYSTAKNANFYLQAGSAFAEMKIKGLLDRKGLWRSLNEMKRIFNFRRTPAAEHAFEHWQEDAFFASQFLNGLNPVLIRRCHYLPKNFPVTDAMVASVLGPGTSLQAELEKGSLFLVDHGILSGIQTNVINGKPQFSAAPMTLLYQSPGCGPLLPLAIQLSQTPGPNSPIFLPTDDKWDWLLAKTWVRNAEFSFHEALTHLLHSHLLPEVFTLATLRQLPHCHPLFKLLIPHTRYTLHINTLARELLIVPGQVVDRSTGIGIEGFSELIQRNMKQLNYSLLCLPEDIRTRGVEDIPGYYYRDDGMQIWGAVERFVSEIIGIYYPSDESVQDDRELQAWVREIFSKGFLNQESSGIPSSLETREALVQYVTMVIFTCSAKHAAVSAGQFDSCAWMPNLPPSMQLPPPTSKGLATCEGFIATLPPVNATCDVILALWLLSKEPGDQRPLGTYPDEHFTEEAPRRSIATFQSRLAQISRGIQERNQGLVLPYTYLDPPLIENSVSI
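Screening format was qHTS against 50 nM purified 15hLO-2 in Hepes pH 7.5 with detergent. Activity follows hydroperoxide formation from 45 uM arachidonic acid, measured as 573:405 nm absorbance ratio of the ferric-xylenol orange complex.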
Active calls of the source: *; [ ] = another dose, or the depositor's remark. Unless noted, the call rests on the fitted dose curve; in most records, active means well fitted curve in the direction sought with a large enough effect; inconclusive means small, poorly fitted or top-dose-only effect, or another doubt; inactive means no such curve, though single readings can be large; an effect the other way counts as inactive or inconclusive. Unless noted, on the % scale 0 is the no-effect control and ±100 the full control effect.

How did CCCC(=O)Nc1ncnc2c1ncn2[C@@H]1O[C@H]2COP(=O)(O)O[C@@H]2[C@@H]1OC(=O)CCC do in these assays?
ALOX12 inhib: 2%[25.6 µM]; 15-hLO-2 inh: -1%[25.6 µM]

What do the screens show for `CC(C)(C)NC(=S)NNC(=O)c1ccncc1`?
ALOX12 inhib: 4%; PNC assembly inh: -114*

How did O=C(NCCN1CCOCC1)c1ccc2c(c1)N(Cc1ccccc1)C(=O)CS2 do in these assays?
ALOX12 inhib: -6%; PNC assembly inh: 22; 15-hLO-2 inh: 0%[2.29 µM]

Results for Cc1ccc(-c2cc(-c3ccc(F)cc3)c(C#N)c(N)n2)o1 ?
ALOX12 inhib: inconclusive; PNC assembly inh: -6

What do the screens show for `O=C(O)CCn1[nH]c(=O)ccc1=O`?
ALOX12 inhib: 3%; PNC assembly inh: -100*

What do the screens show for `N#Cc1c(-c2ccc(C(F)(F)F)cc2)cc(-c2ccccc2)[nH]c1=S`?
ALOX12 inhib: -3%; PNC assembly inh: -99*

What do the screens show for `O=C(O)CSc1n[nH]c(=O)[nH]c1=O`?
ALOX12 inhib: 1%[11.4 µM]; 15-hLO-2 inh: -7%[11.4 µM]

How did COC(=O)C1=C(N)Oc2cc(C)n(Cc3cccnc3)c(=O)c2C1c1ccc(OC)c(OC)c1OC (centres undefined) do in these assays?
ALOX12 inhib: -3%; PNC assembly inh: inconclusive; 15-hLO-2 inh: 7%[11.4 µM]

What do the screens show for `CCOC(=O)Cn1c(S(=O)(=O)Cc2ccc(F)cc2)nc(-c2ccccc2)c1-c1ccccc1`?
ALOX12 inhib: 0%; PNC assembly inh: -3; 15-hLO-2 inh: -10%

What do the screens show for `COc1cccc(C(=O)Nc2c(C(N)=O)oc3ccccc23)c1`?
ALOX12 inhib: -8%; PNC assembly inh: -11; 15-hLO-2 inh: -2%

What do the screens show for `COCCN=C1OC(=O)N2C(=O)C3=C4C(C[C@H]5C(=O)N(c6ccccc6)C(=O)[C@H]5[C@H]4[C@@]12Cc1ccccc1)[C@H]1C(=O)N(c2ccccc2)C(=O)[C@H]1[C@H]3C` (some centres undefined)?
ALOX12 inhib: -1%; 15-hLO-2 inh: -1%

Results for C=C(C)[C@H]1CC[C@]2(CO)CC[C@]3(C)[C@@H](CC[C@H]4[C@@]5(C)CC[C@@H](O)C(C)(C)[C@@H]5CC[C@@]43C)[C@H]12 ?
ALOX12 inhib: 0%[25.6 µM]; 15-hLO-2 inh: 3%[25.6 µM]

Results for CCOC(=O)C1=C(c2ccccc2)NC(=S)NC1c1cc([N+](=O)[O-])ccc1OC (centres undefined) ?
ALOX12 inhib: -20%; PNC assembly inh: -8; 15-hLO-2 inh: 25µM*

Results for COC(=O)CSc1nnc(C)n1-c1cccc(OC)c1 ?
ALOX12 inhib: -1%; PNC assembly inh: -96*; 15-hLO-2 inh: 2%

What do the screens show for `O=C(/C=C/Nc1ccccc1F)c1ccc(Br)cc1`?
ALOX12 inhib: 2%; PNC assembly inh: -115*

How did CC1=CC(=O)[C@@H]2C[C@H]1C2(C)C do in these assays?
ALOX12 inhib: -3%; 15-hLO-2 inh: -5%

Results for O=C1c2cccnc2C(=O)N1Cc1ccccc1 ?
ALOX12 inhib: -2%; PNC assembly inh: 59

How did COc1cc2c(cc1OC)C(CCN)=NCC2 do in these assays?
ALOX12 inhib: 0%[11.4 µM]; 15-hLO-2 inh: 11%[11.4 µM]

How did COc1ccc(-c2nnc(CSc3nc4ccccc4c(=O)n3CC(C)C)o2)cc1OC do in these assays?
ALOX12 inhib: -5%; PNC assembly inh: 0; 15-hLO-2 inh: 1%

Results for COc1cc(S(=O)(=O)N2CCN(Cc3ccc4c(c3)OCO4)CC2)c(C)cc1C ?
ALOX12 inhib: -6%; PNC assembly inh: -119*

Results for COc1ncc2nc(-c3cn(C)c4ccccc34)c(=O)n(C[C@H]3CCCO3)c2n1 ?
15-hLO-2 inh: -2%

How did Cc1ccc(S(=O)(=O)CC(=O)N(C)C)cc1 do in these assays?
ALOX12 inhib: -2%; PNC assembly inh: -100*

What do the screens show for `COc1ccc(OCC(=O)N2CCN(C(=O)COc3ccc(Br)cc3)CC2)cc1`?
ALOX12 inhib: -1%; PNC assembly inh: -13; 15-hLO-2 inh: 0%

How did O=S(=O)(c1ccc2nc(-c3ccccc3)[nH]c2c1)N1CCN(c2cccc(Cl)c2)CC1 do in these assays?
ALOX12 inhib: 0%; PNC assembly inh: 2

What do the screens show for `Cn1c(=O)c(-c2cc(F)cc(F)c2)nc2cnc(N3CCOCC3)nc21`?
15-hLO-2 inh: -10%

Results for COc1cc(Cc2ccc(N)c(OC)c2)ccc1N ?
ALOX12 inhib: -1%; PNC assembly inh: -113*

How did CC1CCCN(C(=O)CSc2nnc(-c3ccc(S(=O)(=O)N4CCOCC4)cc3)n2C)C1 (centres undefined) do in these assays?
ALOX12 inhib: 2%; PNC assembly inh: 12; 15-hLO-2 inh: 4%

How did CCOC(=O)CCC(NC(=O)CCC(=O)NC(CCC(=O)OCC)C(=O)OCC)C(=O)OCC (centres undefined) do in these assays?
ALOX12 inhib: 0%; PNC assembly inh: -134*

How did Cc1cc(=O)oc2cc(OCC(=O)N3CCOCC3)ccc12 do in these assays?
ALOX12 inhib: -11%; PNC assembly inh: -100*

How did CCN(CC)C(=O)N1CCn2c(nc3ccccc32)C1 do in these assays?
ALOX12 inhib: -1%; PNC assembly inh: 26

How did C1=C(CCNc2ncnc3c2[nH]c2ccccc23)CCCC1 do in these assays?
ALOX12 inhib: -8%; PNC assembly inh: inconclusive

How did CC(C)CC(C(=O)Nn1cnnc1)N1C(=O)c2ccccc2C1=O (centres undefined) do in these assays?
ALOX12 inhib: -12%; PNC assembly inh: -100*; 15-hLO-2 inh: -2%

What do the screens show for `CCOC(=S)SCC(=O)O`?
ALOX12 inhib: 4%[11.4 µM]; 15-hLO-2 inh: -1%[11.4 µM]

How did Oc1ccc(Cl)cc1C1=Nc2ccccc2N=C(c2ccco2)C1 do in these assays?
ALOX12 inhib: 1%; PNC assembly inh: -100*

Results for CCOC(=O)c1ccc(N/C=C2\CCCCC2=O)cc1 ?
ALOX12 inhib: -7%; PNC assembly inh: 6; 15-hLO-2 inh: -1%

What do the screens show for `COC(=O)c1[nH]c(=O)c2ccccc2c1OCc1ccccc1`?
ALOX12 inhib: -1%; PNC assembly inh: 50; 15-hLO-2 inh: 3%

Results for Cc1cc(=O)oc2cc(OCC(=O)NCc3ccco3)ccc12 ?
ALOX12 inhib: 5%; PNC assembly inh: -100*

How did Cc1ccc(NC(=O)Cn2cnc3c(oc4nc5c(cc43)COC(C)(C)C5)c2=O)cc1 do in these assays?
ALOX12 inhib: 1%; PNC assembly inh: -84*

How did COC(=O)C1=C(C(=O)OC)[C@@H]2N(C)c3ccccc3[C@@]23C[C@@H](C(=O)OC)N(S(=O)(=O)c2c(C)noc2C)C3=N1 do in these assays?
ALOX12 inhib: -1%[11.4 µM]

Results for CN1CCN(c2ncnc3ccc(-c4ccccc4Cl)cc23)CC1 ?
15-hLO-2 inh: 66%

What do the screens show for `N#Cc1cc2c([nH]c1=S)CCCCCC2`?
ALOX12 inhib: inconclusive; PNC assembly inh: -10; 15-hLO-2 inh: 25µM*

What do the screens show for `Cc1nn(-c2ccccn2)c(C)c1Oc1ccccc1O`?
ALOX12 inhib: 7%; PNC assembly inh: -21; 15-hLO-2 inh: -6%

How did O=C(NC(NC(=S)Nc1ccccc1C(=O)O)C(Cl)(Cl)Cl)c1ccco1 (centres undefined) do in these assays?
ALOX12 inhib: -1%; PNC assembly inh: inconclusive
